Test results published in the supplement of paper PMC4022240.
± gives the standard deviation.

Columns and labels:
Assay in all cases: peptide microarray binding signal (635 nm), min-max normalized on array (fraction of array maximum); higher = stronger binding
[1] = biological target: T1, HaloTag-ATRX ADD domain (163-292)
T1 chain: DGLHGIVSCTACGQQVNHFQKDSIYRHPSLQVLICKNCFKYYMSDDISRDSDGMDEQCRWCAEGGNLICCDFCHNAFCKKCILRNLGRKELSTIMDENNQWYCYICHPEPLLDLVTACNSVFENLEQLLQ
Summary of the method: (§1)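 Histone 13-mer peptide–cellulose conjugates were printed in triplicate on nitrocellulose with a Cy3 tracer, then blocked overnight at 4°C. Arrays were probed for 1 h at 4°C with biotin-labelled HaloTag reader fusions (10 nM to 1 μM) plus streptavidin-Alexa Fluor 647, or with rabbit histone antibodies (1:10,000 to 1:2,000) plus anti-rabbit Alexa 647. An Axon GenePix 4000B scanned 635 nm for signal and 532 nm for misprints. Binding signal is the triplicate-spot mean intensity, min-max scaled per library.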

[2] = biological target: HaloTag-ING2 PHD (mouse Ing2 200-280)
Summary of the method: as §1

[3] = biological target: anti-H3K4me3 antibody ab8580
Summary of the method: as §1

[4] = biological target: anti-H3K9me3 antibody ab8898
Summary of the method: as §1

[5] = peptide region: H4 16-28, peptide modifications: H4R19cit H4K20ac, binder concentration: 1:2,000 dilution
[6] = peptide region: H4 16-28, peptide modifications: H4R19cit H4K20ac, binder concentration: 1:10,000 dilution
[7] = peptide region: H4 16-28, peptide modifications: H4R19me2a H4K20ac, binder concentration: 1:2,000 dilution
[8] = peptide region: H4 16-28, peptide modifications: H4R19me2a H4K20ac, binder concentration: 1:10,000 dilution
[9] = peptide region: H4 8-19, peptide modifications: H4R17me2s, binder concentration: 1:2,000 dilution
[10] = peptide region: H4 8-19, peptide modifications: H4R17me2s, binder concentration: 1:10,000 dilution
[11] = peptide region: H4 16-28, peptide modifications: H4K20me3, binder concentration: 1:2,000 dilution
[12] = peptide region: H4 16-28, binder concentration: 1:2,000 dilution
[13] = peptide region: H4 16-28, peptide modifications: H4K20me1, binder concentration: 1:2,000 dilution
[14] = peptide region: H4 16-28, peptide modifications: H4R19me2s H4K20me2, binder concentration: 1:2,000 dilution
[15] = peptide region: H4 16-28, peptide modifications: H4R19me2s H4K20me2, binder concentration: 1:10,000 dilution
[16] = peptide region: H4 16-28, peptide modifications: H4R19cit, binder concentration: 1:2,000 dilution
[17] = peptide region: H4 16-28, peptide modifications: H4R19me2a H4K20me2, binder concentration: 1:2,000 dilution
[18] = peptide region: H4 16-28, peptide modifications: H4R19me2a H4K20me2, binder concentration: 1:10,000 dilution
[19] = peptide region: H4 16-28, peptide modifications: H4R19cit H4K20me3, binder concentration: 1:2,000 dilution
[20] = peptide region: H4 16-28, peptide modifications: H4R19cit H4K20me3, binder concentration: 1:10,000 dilution
[21] = peptide region: H4 16-28, peptide modifications: H4R19me1 H4K20me1, binder concentration: 1:2,000 dilution
[22] = peptide region: H4 16-28, peptide modifications: H4R19me1 H4K20me1, binder concentration: 1:10,000 dilution

B1: H4 16-28 K R H Rcit Kac V L R D N I Q G (peptide)
chain: KRHRKVLRDNIQG
[1]; peptide region: H4 16-28, peptide modifications: H4R19cit H4K20ac, binder concentration: 50 nM
  peptide microarray binding signal: 0.00511 ± 4.9e-05
[1]; peptide region: H4 16-28, peptide modifications: H4R19cit H4K20ac, binder concentration: 500 nM
  peptide microarray binding signal: 0.00829 ± 0.00052
[2]; peptide region: H4 16-28, peptide modifications: H4R19cit H4K20ac, binder concentration: 10 nM
  peptide microarray binding signal: 0.00633 ± 0.0001
[2]; peptide region: H4 16-28, peptide modifications: H4R19cit H4K20ac, binder concentration: 100 nM
  peptide microarray binding signal: 0.0106 ± 0.00059
[3]; [5]
  peptide microarray binding signal: 0.000736 ± 6.2e-05
[3]; [6]
  peptide microarray binding signal: 0.00137 ± 1.3e-05
[4]; [5]
  peptide microarray binding signal: 0.0004832 ± 4.6e-06
[4]; [6]
  peptide microarray binding signal: 0.00196 ± 3.7e-05

B2: H4 16-28 K R H Rme2a Kac V L R D N I Q G (peptide)
chain: KRHRKVLRDNIQG
[1]; peptide region: H4 16-28, peptide modifications: H4R19me2a H4K20ac, binder concentration: 50 nM
  peptide microarray binding signal: 0.003699 ± 3e-05
[1]; peptide region: H4 16-28, peptide modifications: H4R19me2a H4K20ac, binder concentration: 500 nM
  peptide microarray binding signal: 0.006
[2]; peptide region: H4 16-28, peptide modifications: H4R19me2a H4K20ac, binder concentration: 10 nM
  peptide microarray binding signal: 0.00871 ± 0.00039
[2]; peptide region: H4 16-28, peptide modifications: H4R19me2a H4K20ac, binder concentration: 100 nM
  peptide microarray binding signal: 0.0218 ± 0.0012
[3]; [7]
  peptide microarray binding signal: 0.000774 ± 2.5e-05
[3]; [8]
  peptide microarray binding signal: 0.00171 ± 3.3e-05
[4]; [7]
  peptide microarray binding signal: 0.0004379 ± 4.2e-06
[4]; [8]
  peptide microarray binding signal: 0.001211 ± 1.2e-05

B3: H4 8-19 K G L G K G G A K Rme2s H R K (peptide)
chain: KGLGKGGAKRHRK
[1]; peptide region: H4 8-19, peptide modifications: H4R17me2s, binder concentration: 50 nM
  peptide microarray binding signal: 0.00464 ± 0.00023
[1]; peptide region: H4 8-19, peptide modifications: H4R17me2s, binder concentration: 500 nM
  peptide microarray binding signal: 0.02 ± 0.00069
[2]; peptide region: H4 8-19, peptide modifications: H4R17me2s, binder concentration: 10 nM
  peptide microarray binding signal: 0.00173 ± 7.2e-05
[2]; peptide region: H4 8-19, peptide modifications: H4R17me2s, binder concentration: 100 nM
  peptide microarray binding signal: 0.00184 ± 0.00024
[3]; [9]
  peptide microarray binding signal: 0.000132 ± 1.5e-06
[3]; [10]
  peptide microarray binding signal: 0.000685 ± 7.2e-06
[4]; [9]
  peptide microarray binding signal: 0.000861 ± 4.5e-05
[4]; [10]
  peptide microarray binding signal: 0.000807 ± 1.5e-05

B4: H4 16-28 K R H R Kme3 V L R D N I Q G (peptide)
chain: KRHRKVLRDNIQG
[1]; peptide region: H4 16-28, peptide modifications: H4K20me3, binder concentration: 500 nM
  peptide microarray binding signal: 0.000667 ± 3.7e-05
[2]; peptide region: H4 16-28, peptide modifications: H4K20me3, binder concentration: 100 nM
  peptide microarray binding signal: 7.09e-05 ± 1.5e-06
[3]; [11]
  peptide microarray binding signal: 0.000982 ± 0.00023
[4]; [11]
  peptide microarray binding signal: 1.51e-05 ± 1.7e-07

B5: H4 16-28 K R H R K V L R D N I Q G (peptide)
chain: KRHRKVLRDNIQG
[1]; peptide region: H4 16-28, binder concentration: 500 nM
  peptide microarray binding signal: 0.000238 ± 2.5e-06
[2]; peptide region: H4 16-28, binder concentration: 100 nM
  peptide microarray binding signal: 0.000354 ± 4.1e-06
[3]; [12]
  peptide microarray binding signal: 0.000132 ± 1.5e-06
[4]; [12]
  peptide microarray binding signal: 6.04e-05 ± 2.7e-06

B6: H4 16-28 K R H R Kme V L R D N I Q G (peptide)
chain: KRHRKVLRDNIQG
[1]; peptide region: H4 16-28, peptide modifications: H4K20me1, binder concentration: 500 nM
  peptide microarray binding signal: 0.000143
[2]; peptide region: H4 16-28, peptide modifications: H4K20me1, binder concentration: 100 nM
  peptide microarray binding signal: 0.000283
[3]; [13]
  peptide microarray binding signal: 7.55e-05 ± 8.5e-07
[4]; [13]
  peptide microarray binding signal: 4.53e-05

B7: H4 16-28 K R H Rme2s Kme2 V L R D N I Q G (peptide)
chain: KRHRKVLRDNIQG
[1]; peptide region: H4 16-28, peptide modifications: H4R19me2s H4K20me2, binder concentration: 50 nM
  peptide microarray binding signal: 0.003511 ± 2.9e-05
[1]; peptide region: H4 16-28, peptide modifications: H4R19me2s H4K20me2, binder concentration: 500 nM
  peptide microarray binding signal: 0.00548 ± 0.00047
[2]; peptide region: H4 16-28, peptide modifications: H4R19me2s H4K20me2, binder concentration: 10 nM
  peptide microarray binding signal: 0.00937 ± 0.00061
[2]; peptide region: H4 16-28, peptide modifications: H4R19me2s H4K20me2, binder concentration: 100 nM
  peptide microarray binding signal: 0.0138 ± 0.0027
[3]; [14]
  peptide microarray binding signal: 0.00208 ± 0.0003
[3]; [15]
  peptide microarray binding signal: 0.00325 ± 0.00014
[4]; [14]
  peptide microarray binding signal: 0.000966 ± 0.00022
[4]; [15]
  peptide microarray binding signal: 0.00225 ± 0.00011

B8: H4 16-28 K R H Rcit K V L R D N I Q G (peptide)
chain: KRHRKVLRDNIQG
[1]; peptide region: H4 16-28, peptide modifications: H4R19cit, binder concentration: 500 nM
  peptide microarray binding signal: 0.000476 ± 2.1e-05
[2]; peptide region: H4 16-28, peptide modifications: H4R19cit, binder concentration: 100 nM
  peptide microarray binding signal: 0.000283 ± 5.7e-06
[3]; [16]
  peptide microarray binding signal: 9.44e-05 ± 2.1e-06
[4]; [16]
  peptide microarray binding signal: 3.02e-05 ± 3.4e-07

B9: H4 16-28 K R H Rme2a Kme2 V L R D N I Q G (peptide)
chain: KRHRKVLRDNIQG
[1]; peptide region: H4 16-28, peptide modifications: H4R19me2a H4K20me2, binder concentration: 50 nM
  peptide microarray binding signal: 0.0248 ± 0.0013
[1]; peptide region: H4 16-28, peptide modifications: H4R19me2a H4K20me2, binder concentration: 500 nM
  peptide microarray binding signal: 0.0149 ± 0.00068
[2]; peptide region: H4 16-28, peptide modifications: H4R19me2a H4K20me2, binder concentration: 10 nM
  peptide microarray binding signal: 0.0209 ± 0.0011
[2]; peptide region: H4 16-28, peptide modifications: H4R19me2a H4K20me2, binder concentration: 100 nM
  peptide microarray binding signal: 0.0188 ± 0.00076
[3]; [17]
  peptide microarray binding signal: 0.00119 ± 1.7e-05
[3]; [18]
  peptide microarray binding signal: 0.00348 ± 4.9e-05
[4]; [17]
  peptide microarray binding signal: 0.00113 ± 8.4e-05
[4]; [18]
  peptide microarray binding signal: 0.00427 ± 0.00011

B10: H4 16-28 K R H Rcit Kme3 V L R D N I Q G (peptide)
chain: KRHRKVLRDNIQG
[1]; peptide region: H4 16-28, peptide modifications: H4R19cit H4K20me3, binder concentration: 50 nM
  peptide microarray binding signal: 0.0068 ± 9.7e-05
[1]; peptide region: H4 16-28, peptide modifications: H4R19cit H4K20me3, binder concentration: 500 nM
  peptide microarray binding signal: 0.00848 ± 0.0011
[2]; peptide region: H4 16-28, peptide modifications: H4R19cit H4K20me3, binder concentration: 10 nM
  peptide microarray binding signal: 0.0124 ± 0.00084
[2]; peptide region: H4 16-28, peptide modifications: H4R19cit H4K20me3, binder concentration: 100 nM
  peptide microarray binding signal: 0.018 ± 0.0027
[3]; [19]
  peptide microarray binding signal: 0.00832 ± 0.0026
[3]; [20]
  peptide microarray binding signal: 0.00514 ± 0.0003
[4]; [19]
  peptide microarray binding signal: 0.0039 ± 0.0016
[4]; [20]
  peptide microarray binding signal: 0.00369 ± 0.00012

B11: H4 16-28 K R H Rme Kme V L R D N I Q G (peptide)
chain: KRHRKVLRDNIQG
[1]; peptide region: H4 16-28, peptide modifications: H4R19me1 H4K20me1, binder concentration: 50 nM
  peptide microarray binding signal: 0.00552 ± 0.00017
[1]; peptide region: H4 16-28, peptide modifications: H4R19me1 H4K20me1, binder concentration: 500 nM
  peptide microarray binding signal: 0.01 ± 0.00041
[2]; peptide region: H4 16-28, peptide modifications: H4R19me1 H4K20me1, binder concentration: 10 nM
  peptide microarray binding signal: 0.00961 ± 0.00044
[2]; peptide region: H4 16-28, peptide modifications: H4R19me1 H4K20me1, binder concentration: 100 nM
  peptide microarray binding signal: 0.0145 ± 0.0033
[3]; [21]
  peptide microarray binding signal: 0.0027 ± 0.00027
[3]; [22]
  peptide microarray binding signal: 0.002511 ± 2.2e-05
[4]; [21]
  peptide microarray binding signal: 0.00143 ± 4.1e-05
[4]; [22]
  peptide microarray binding signal: 0.002133 ± 2e-05
